Experimental data published in PubChem BioAssay AID709 (SRMLSC, 2007).
Screen size: about 65,000 compounds; about 3,600 (5.5%) were called active. The list comes from a sample in which actives are over-represented; it also holds similar structures and randomly drawn compounds. A number with no mark means an inactive call.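 The calls were made as follows: active = at 10 µM, mean starting fluorescence two-fold or more over control wells; inactive = the rest.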

assay: intrinsic fluorescence of library compounds, ex339/em460 – biochemical, MLSMR library, data from DPM-DC assay, artefact control, profiling panel (AID 709); settings: compound autofluorescence, ex339/em460 nm, NADH buffer; at 10 µM; stronger effect = higher value; 1 = no-compound wells, NADH background;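 also: signal is the first read of a kinetic run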

Compound	fluorescence fold increase
CCOc1ccc2nc(NCCNS(=O)(=O)c3ccccc3)c(C#N)cc2c1	3.3 (active)
O=c1c2[nH]c3ccc(Cl)cc3c2ncn1Cc1ccccn1	1.12
CC(C)c1nc(N2CCOCC2)c(C#N)c2c1COC(C)(C)C2	2.28 (active)
CC(C)C(=O)N1CCN(c2nc(-c3ccccc3)c3c(c2C#N)CC(C)(C)OC3)CC1	2.34 (active)
COc1ccc(-c2nnc(SC(C)C#N)o2)cc1 (configuration not stated)	1.08
Cc1ccc(-c2c3c(=O)n(C)c(=O)n(C)c3cn2-c2ccccc2O)cc1	3.24 (active)
Cn1c(=O)[nH]c(=O)c2c1nc(CN1CCN(c3ccccc3F)CC1)n2CCc1ccccc1	1.09
O=C(CC1OC(=O)c2ccccc21)NC1CCCCC1 (configuration not stated)	1.08
Cc1ccc(NC(=O)CCN2CCc3ccccc3C2)cc1	1.02
COc1ccc2[nH]c3c(=O)n(Cc4ccco4)cnc3c2c1	3.87 (active)
O=c1c2ccccc2oc2nc(C3CCCCC3)n(Cc3ccco3)c(=O)c12	1.14
CCCOc1ccc(CN(CCO)CCO)cc1C(=O)OC	1.07
c1coc(-c2nc3nc4ccccc4n3nc2-c2ccco2)c1	0.92
O=c1oc2c(CN3CCCCC3)c(O)ccc2c2c1CCCCC2	2.34 (active)
CCCOC(=O)c1cc2ccccc2oc1=O	1.51
COc1ccc(OC)c(NC(=O)CSc2nc(N)c(-c3ccccc3)c(=O)[nH]2)c1	1.08
CS(=O)(=O)N(CC(=O)NCc1ccco1)c1ccc2c(c1)OCO2	1.14
Cc1cccc2cc(CN(Cc3nnnn3Cc3ccccc3)C3CCCC3)c(=O)[nH]c12	1.03
Cc1ccc(CCn2c3c(c4ccccc42)CN(C)CC3)cn1	1.12
O=C(Nc1cccc(OCC(=O)N2CCOCC2)c1)C1CCCCC1	1.05
Cc1cc(C)nc(NC(=O)C(C)N2C(=O)c3ccccc3C2=O)n1 (configuration not stated)	1.09
Cc1ccc(C)c(NC(=O)CSc2nnc(Cc3cccn3C)n2-c2ccc(F)cc2)c1	1.08
COc1ccc(CCNC(=O)c2ccc3c(c2)NC(=O)C(N2CCOCC2)S3)cc1OC (configuration not stated)	1.05
Cc1noc(C)c1CSc1nnc2ccc3ccccc3n12	1.17
O=C(NCCC1=CCCCC1)C1CCN(Cc2cnn(-c3ccccc3)c2-n2cccc2)CC1	1.16
COCCNC(=O)COc1ccc(C)c(C)c1	1.07

Compound	fluorescence fold increase
COc1ccccc1N1CCN(C(=O)c2cc3c(-c4ccc(Cl)cc4)nn(C)c3s2)CC1	1.07
Cc1cc(C)c2c(n1)nn1c(N3CCN(c4cccc(Cl)c4)CC3)cc(C)nc21	2.17 (active)
COc1cc(C(=O)Nc2nccs2)cc(OC)c1OC	1.09
CCC(=O)Nc1ccc(C(=O)Nc2ccc3c(c2)C(=O)N(CC2CCCO2)C3=O)cc1 (configuration not stated)	1.59
CCOCC(=O)Nc1sc2c(c1C(=O)OCC)CCCC2	1.11
COc1cc(OC)cc(C(=O)Nc2ncc3c(n2)CC(C)(C)CC3=O)c1	1.1
O=S(=O)(c1cccc(S(=O)(=O)N2CCC(n3nnc4ccccc43)CC2)c1)N1CCCCC1	1.05
CCCCC(=O)Nc1cc(C)c2c(=O)oc3ccccc3c2n1	1.19
COc1ccc(-c2[nH]nc3c2C(c2ccncc2)C(C#N)=C(N)O3)cc1 (configuration not stated)	1.04
CC(=O)Oc1ccc2c(C)c(CC(C)O)c(=O)oc2c1 (configuration not stated)	3.67 (active)
Cc1ccc2nc(-c3ccc(SCC(=O)Nc4cc(C)on4)nc3)[nH]c2c1	3.38 (active)
Cc1ccc(-n2ncc3c(N4CCN(c5ccc(F)cc5)CC4)ncnc32)c(C)c1	1
CN(C(=O)C1CCOC1)c1nnc(-c2cccnc2)s1 (configuration not stated)	1.03
CC(C)NC(=O)CCCn1c(=S)[nH]c2cc3c(cc2c1=O)OCO3	1.07
COc1cc(-n2c(C)nc3cc(C(=O)NCc4ccco4)ccc32)cc(OC)c1OC	1.09
Fc1cc(F)c2nc(N3CCOCC3)sc2c1	1.07
CCOc1cc2c(cc1OCC)C(C(=O)O)C(c1ccc(OC)c(O)c1)N(C)C2=O (configuration not stated)	1.02
c1ccc(Nc2n[nH]nc2-c2ccccc2)cc1	1.07
Cc1cc(N2C(=O)c3ccc(C(=O)NCc4ccccc4)cc3C2=O)no1	1.1
Cc1occc1C(=O)Nc1nnc(C2CCCCC2)s1	1.04
c1ccc(-n2ncc(-c3nn[nH]n3)n2)cc1	1.08
CC1CN(C(=O)c2ccc3c(c2)OCO3)OC(c2ccccc2)O1 (configuration not stated)	1.07
O=C(CS(=O)(=O)Cc1ccccc1)NCC1CCCO1 (configuration not stated)	1.1
Cc1nc2ccccc2c(=O)n1CCCn1ccnc1	1.18
CCOC(=O)c1nc(N)sc1C(=O)OCC	1.12
CC(C)(C)OC(=O)c1c(N)n(CCCN2CCCC2=O)c2nc3ccccc3nc12	3.76 (active)

Compound	fluorescence fold increase
CCOC(=O)c1c(C)n(C)c2ccc(OC)c(NC(=O)CN3CCC4(CC3)OCCO4)c12	1.04
CCOC(=O)N1CCN(C(=O)CSc2ccc(Cl)cc2)CC1	1.07
Cc1nc(NCCN)c(C#N)c2c1COC(C)(C)C2	1.92
CCCCn1nnnc1NCc1cc(OC)c(OC)c(OC)c1	1.07
CC1CN(c2cc(=O)n(Cc3ccc(F)cc3)c(=O)[nH]2)CC(C)O1 (configuration not stated)	1.08
Cc1ccc2cc(C#N)c(SCC(=O)NCC3CCCO3)nc2c1C (configuration not stated)	1.14
Cc1ccc2cc3cc(C(=O)N4CCCCCC4)oc3nc2c1	3.22 (active)
CSc1nc(O)c(Cc2ccccc2)c(=O)[nH]1	1.07
O=C(COc1ccccc1)NCCc1nc2ccccc2[nH]1	1.13
Cc1ccc(OCCCC(=O)N2CCOCC2)c(C)c1	1.13
O=c1[nH]c(-c2cccs2)nc2ccccc12	1.17
CC(=O)c1ccc(NC(=O)N[C@@H](Cc2ccccc2)C(=O)O)cc1	1.09
CCOC(=O)N1CCN(C(=O)CN(C2CCCCC2)S(C)(=O)=O)CC1	1.07
O=C(Oc1ccc(-c2nc(-c3ccccn3)no2)cc1)c1ccccc1	1.09
Cc1cc(C)c2c(n1)nn1c(N3CCOCC3)cc(C)nc21	2.97 (active)
CCCCOCCCNC(=O)c1ccccc1OCC	1
O=C(O)C1CCCCC1C(=O)Nc1ccc(Cl)cc1 (configuration not stated)	1.08
O=C(COc1ccc2c3c(c(=O)oc2c1)CCC3)NC1CCCCC1	2.13 (active)
CCN1CCc2c(C#N)c(NCc3ccccc3)nc(NCCO)c2C1	2.3 (active)
CCCCC(=O)N1CC2(C)CN(C(=O)CCCC)CC(C)(C1)C2=O	1.09
Cc1cc(NCc2ccco2)n2c(nc3ccccc32)c1C#N	2.23 (active)
COc1ccc(-c2noc(COc3ccc(Cl)c(C)c3)n2)cc1	1.02
CC(C)C1C2=C(CC(C)(C)CC2=O)ON1c1ccccc1 (configuration not stated)	1.9
CCOC(=O)N1CCN(C(=O)c2n[nH]c(=O)c3ccccc23)CC1	1.04
CCN(CC)C(=O)CSc1nnc(-c2cccc(OC)c2)o1	1.05
CCCC(=O)Nc1cc(OCC)c(NC(=O)NC2CCCCC2)cc1OCC	1.11

Compound	fluorescence fold increase
CCOC(=O)c1cc2ccccc2nc1C	1.08
COCCCNC(=O)CSc1nc2ccc(N3CCOCC3)cc2c(=O)n1CCc1ccccc1	2.61 (active)
CC1(C)Cc2cccc(OCC(=O)Nc3nccs3)c2O1	1.08
CC(C)Cn1c(N)c(C(=O)NCc2cccs2)c2nc3ccccc3nc21	3.03 (active)
Cc1ccccc1S(=O)(=O)Cc1ccc(C(=O)NCCN2CCCCC2C)o1 (configuration not stated)	1.1
N#CCSc1nc2ccccc2c(=O)n1-c1ccccc1	1.11
CCCCOC(=O)c1ccc(N2C(=O)CC(N3CCN(C/C=C/c4ccccc4)CC3)C2=O)cc1 (configuration not stated)	1.12
COC(=O)Cc1c(C)c2ccc(OCC(=O)NCc3ccc4c(c3)OCO4)cc2oc1=O	2.07 (active)
CCOc1ccccc1N(CC(=O)NC1CCCCC1)C(=O)CCCC(=O)Nc1ccccn1	1.08
CS(=O)(=O)N1CCN(C(=O)c2cc3ccccc3oc2=O)CC1	1.14
CCCOC(=O)Nc1sc2c(c1C(=O)OCC)CCC2	1.1
CC(=O)Nc1cc2ccc(OC(C)=O)cc2oc1=O	2.1 (active)
O=C(O)Cc1ccc(NC(=O)C2CCCCC2C(=O)O)cc1 (configuration not stated)	1.09
CN1CCN(Cc2nc3c(c(=O)n(C)c(=O)n3C)n2Cc2cccc3ccccc23)CC1	1.12
COc1ccc(C2/C(=C(/O)c3ccc(OC(C)C)cc3)C(=O)C(=O)N2CCCN2CCOCC2)cc1 (configuration not stated)	1.01
CCOc1ccc(-n2c(SC(C)C(=O)OC)nc3c(c2=O)SCC3)cc1 (configuration not stated)	1.06
C=CCn1c(N)c(C(=O)OCC(C)C)c2nc3ccccc3nc21	3.79 (active)
O=C(Nc1nncs1)c1ccccc1NS(=O)(=O)c1cccs1	2.5 (active)
COc1ccc(-n2c(SC)nc(O)cc2=O)cc1	1.1
O=C(O)CCC(=O)N(Cc1cccs1)Cc1cccs1	1.09
CCCCCCn1c(CN2CCCCC2)nc2c1c(=O)n(C)c(=O)n2C	1.13
NC(=NC(=O)c1ccccc1)C1=C(O)CCC1=O	1.14
O=c1c(-c2ccc3c(c2)OCCO3)c(C(F)(F)F)oc2cc(O)cc(O)c12	1.07
Cc1nc2ccccc2cc1O	2.48 (active)
